This is an account of results in PubChem BioAssay (EPA / NIEHS).

Inconclusive results are not listed. The source made the active and inactive calls. The calls were made as follows: active = hit-call score of the fitted dose curve at least 0.9, where 1 is the maximum; inconclusive = response in the unintended direction; inactive = score below 0.9.

For the first experiment, the target named is Retinoic acid receptor alpha (Homo sapiens) (UniProt P10276). The experiment in a line: NVS_NR_hRAR_Antagonist: NovaScreen (NVS) Nuclear Receptor Binding Assay for human Retinoic Acid Alpha Receptor Antagonism (RAR) (AID 2283358). In short, it runs like this: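 RARalpha antagonism was read by TR-FRET as loss of binding signal versus DMSO, 2 h after chemical addition, in a biochemical format. Single-concentration duplicates (25 uM) were run first, and actives were retested in concentration series.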
Retinoic acid receptor alpha (Homo sapiens), sequence (P10276 whole entry, looked up): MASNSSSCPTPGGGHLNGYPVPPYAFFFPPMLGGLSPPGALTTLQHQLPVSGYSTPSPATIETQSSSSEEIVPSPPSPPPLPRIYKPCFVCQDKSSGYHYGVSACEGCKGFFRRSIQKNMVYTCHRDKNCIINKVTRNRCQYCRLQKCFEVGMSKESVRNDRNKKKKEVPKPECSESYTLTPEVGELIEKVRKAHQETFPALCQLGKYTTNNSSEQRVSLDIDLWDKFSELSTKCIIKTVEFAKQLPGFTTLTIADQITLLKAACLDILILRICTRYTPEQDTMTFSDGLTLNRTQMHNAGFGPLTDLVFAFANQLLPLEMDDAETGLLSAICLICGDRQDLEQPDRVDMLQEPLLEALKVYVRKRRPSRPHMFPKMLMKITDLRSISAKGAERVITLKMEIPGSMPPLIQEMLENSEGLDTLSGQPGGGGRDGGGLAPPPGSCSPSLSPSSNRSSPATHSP
Regarding `CCCCCCCCCCCCCCN(CCO)CCO`, the compound was classed as inactive.

As for `CCCCCCCCc1ccc(S(=O)(=O)O)cc1`, the AC50 is 16.8 µM (active).

Turning to `CCOc1ccc(N=Nc2ccc(C=Cc3ccc(N=Nc4ccc(OCC)cc4)cc3S(=O)(=O)O)c(S(=O)(=O)O)c2)cc1`, the AC50 is 12.9 µM (active).

In a further experiment the target is human Peroxisome Proliferator-activated Receptor alpha (PPARa), PPARA (gene 5465) (UniProt Q07869). The experiment in a line: NVS_NR_hPPARa: NovaScreen (NVS) Nuclear Receptor Binding Assay for human Peroxisome Proliferator-activated Receptor alpha (PPARa) (AID 2283359).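 Also: activity means loss of TR-FRET signal versus DMSO baseline.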 In outline: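 Loss of TR-FRET binding signal relative to DMSO was measured 1 h after chemical addition to extracted receptor protein. Chemicals were first tested in duplicate at 25 uM, and actives were followed up in concentration series.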
human Peroxisome Proliferator-activated Receptor alpha (PPARa), PPARA (gene 5465), sequence (Q07869 whole entry, looked up): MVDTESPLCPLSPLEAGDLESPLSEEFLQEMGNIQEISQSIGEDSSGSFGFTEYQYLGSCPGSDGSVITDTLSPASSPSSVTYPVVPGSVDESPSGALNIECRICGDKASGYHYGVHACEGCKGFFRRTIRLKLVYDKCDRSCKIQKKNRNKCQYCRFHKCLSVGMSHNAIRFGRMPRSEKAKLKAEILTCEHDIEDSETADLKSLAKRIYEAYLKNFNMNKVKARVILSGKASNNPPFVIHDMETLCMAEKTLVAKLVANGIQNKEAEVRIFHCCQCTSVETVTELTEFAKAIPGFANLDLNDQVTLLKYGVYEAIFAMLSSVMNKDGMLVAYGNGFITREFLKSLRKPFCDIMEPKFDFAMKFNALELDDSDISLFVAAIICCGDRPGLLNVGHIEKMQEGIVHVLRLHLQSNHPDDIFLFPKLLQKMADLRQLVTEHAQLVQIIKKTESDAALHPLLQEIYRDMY
In the case of `Clc1ccc(C(c2ccccc2Cl)C(Cl)Cl)cc1` (centres undefined), the call was inactive.

For the compound `CCCCCC(=O)CC`, the outcome was inactive.

On to `CCCCC(CC)COC(=O)c1ccc(O)cc1` (centres undefined), for which the call was inactive.

As for `OC[C@H]1O[C@@H]2O[C@H]3[C@H](O)[C@@H](O)[C@@H](O[C@H]4[C@H](O)[C@@H](O)[C@@H](O[C@H]5[C@H](O)[C@@H](O)[C@@H](O[C@H]6[C@H](O)[C@@H](O)[C@@H](O[C@H]7[C@H](O)[C@@H](O)[C@@H](O[C@H]8[C@H](O)[C@@H](O)[C@@H](O[C@H]9[C@H](O)[C@@H](O)[C@@H](O[C@H]1[C@H](O)[C@H]2O)O[C@@H]9CO)O[C@@H]8CO)O[C@@H]7CO)O[C@@H]6CO)O[C@@H]5CO)O[C@@H]4CO)O[C@@H]3CO`, the compound was classed as inactive.

Consider `Nc1ccc2cc(S(=O)(=O)O)cc(O)c2c1N=Nc1ccccc1C(F)(F)F`, for which the half-maximal activity concentration (AC50) was 0.155 µM (active).

As to `CCCCCCCC/C=C\CCCCCCCC(=O)OCC`, the compound was classed as inactive.

Consider `CCCCCC(C=O)=Cc1ccccc1`, for which the call was inactive.

Turning to `O=P(O)(O)O`, the compound was called inactive.

On to `O=[N+]([O-])c1ccc(O)cc1C(F)(F)F`, for which the compound was classed as inactive.

For the compound `CC(C)CCCCCCCCCCCCCCC(=O)O`, the compound was classed as inactive.

Consider `CCOc1ccc(N=Nc2ccc(C=Cc3ccc(N=Nc4ccc(OCC)cc4)cc3S(=O)(=O)O)c(S(=O)(=O)O)c2)cc1`, for which the AC50 is 9.11 µM (active).

One may read the AC50 as the concentration giving half of the maximal activity seen.
